# Experimental data reported in PubChem BioAssay (NCATS).
# Inconclusive results are not listed. A call without a number means that no potency is given here. Unmarked numbers belong to inactive results. Activity calls are given as the source filed them. Calls come from the whole dose curve; as a rule, active = well fitted inhibition curve with a large enough effect; inconclusive = small, poorly fitted or top-dose-only effect; inactive = flat fitted curve, though single readings scatter.
# Columns and labels:
# CRL-7250 = normal cell line; assay: Cytotoxic Profiling of Annotated Libraries Using Quantitative High-Throughput Screening (AID 1296008); details: Five cell lines viability, CellTiter-Glo ATP luminescence, 48-72 h; active compounds read low
# Outline: (§1)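 Cytotoxicity was measured as CellTiter-Glo ATP luminescence, read after 10 min at room temperature. Compound treatment of the cells lasted 48 or 72 hr at 37 degrees Celsius in a qHTS format.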
# HEK293 = assay: as above; details: Five cell lines viability, CellTiter-Glo ATP luminescence, 48-72 h; active compounds read low
# Outline: as §1
# HaCat = assay: as above; details: Five cell lines viability, CellTiter-Glo ATP luminescence, 48-72 h; active compounds read low
# Outline: as §1
# KB-3-1 = assay: as above; details: Five cell lines viability, CellTiter-Glo ATP luminescence, 48-72 h, active compounds read low
# Outline: as §1
# NIH3T3 = assay: as above; details: Five cell lines viability, CellTiter-Glo ATP luminescence, 48-72 h; active compounds read low
# Outline: as §1
# MCC-13 = assay: qHTS assay to identify novel small-molecules to repurpose for Merkel cell carcinoma treatment (AID 1296009); details: MCC and control cell lines, CellTiter-Glo viability, 72 h; series mostly up to 46 µM
# Outline: (§2)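 After compound transfer in DMSO, plates were kept 72 hr at 37 degree celsius. Luminescent ATP signal from CellTiter-Glo served as viability measure, normalized against DMSO and no-cell controls.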
# MKL-1 = assay: as above; details: MCC and control cell lines, CellTiter-Glo viability, 72 h; series mostly up to 46 µM
# Outline: as §2
# P94_40 = assay: qHTS profiling for inhibitors of Plasmodium falciparum proliferation (AID 504749); note: potency is the fitted concentration of half-maximal effect; details: P. falciparum in erythrocytes, SYBR Green DNA, 72 h; series mostly up to 28.7 µM
# Outline: (§3)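 Three-day growth assay of blood-stage parasites in erythrocytes (0.3% parasitemia, 2.5% hematocrit) at 37 C, 5% CO2, quantified by SYBR Green DNA staining after overnight detergent lysis.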
# PAD = assay: as above; details: P. falciparum in erythrocytes, SYBR Green DNA, 72 h; series mostly up to 28.7 µM
# Outline: as §3
# PC15 = assay: as above; details: P. falciparum in erythrocytes, SYBR Green DNA, 72 h; series mostly up to 28.7 µM
# Outline: as §3
# PC26 = assay: as above; details: P. falciparum in erythrocytes, SYBR Green DNA, 72 h; series mostly up to 28.7 µM
# Outline: as §3
# PC49 = assay: as above; details: P. falciparum in erythrocytes, SYBR Green DNA, 72 h; series mostly up to 28.7 µM
# Outline: as §3
# SC27B = assay: as above; details: P. falciparum in erythrocytes, SYBR Green DNA, 72 h; series mostly up to 28.7 µM
# Outline: as §3
# TAB109 = assay: as above; details: P. falciparum in erythrocytes, SYBR Green DNA, 72 h; series mostly up to 28.7 µM
# Outline: as §3
# TAB113 = assay: as above; details: P. falciparum in erythrocytes, SYBR Green DNA, 72 h; series mostly up to 28.7 µM
# Outline: as §3
# TAB165 = assay: as above; details: P. falciparum in erythrocytes, SYBR Green DNA, 72 h; series mostly up to 28.7 µM
# Outline: as §3
# W2 = assay: as above; details: P. falciparum in erythrocytes, SYBR Green DNA, 72 h; series mostly up to 28.7 µM
# Outline: as §3
# MCC-26 = assay: qHTS assay to identify novel small-molecules to repurpose for Merkel cell carcinoma treatment (AID 1296009); details: MCC and control cell lines, CellTiter-Glo viability, 72 h; series mostly up to 46 µM
# Outline: as §2
# Note: nearly all actives have a fitted effect of over 60% in size.
Structure (SMILES),max response (CRL-7250),max response (HEK293),max response (HaCat),max response (KB-3-1),outcome (NIH3T3),outcome (MCC-13),outcome (MKL-1),Potency (P94_40),Potency (PAD),Potency (PC15),Potency (PC26),Potency (PC49),Potency (SC27B),Potency (TAB109),Potency (TAB113),Potency (TAB165),Potency (W2),outcome (MCC-26),max response (NIH3T3),outcome (CRL-7250)
O=C(O)[C@@H]1[C@H]2C[C@H]3c4[nH]c5ccccc5c4CCN3C[C@@H]2CC[C@@H]1O,-7.72%,-7.97%,4.24%,7.03%,inactive,inactive,inactive,,,,,,,,,,,,,
CC1(C)[C@@H](OC(=O)CCC(=O)O)CC[C@]2(C)[C@H]3C(=O)C=C4[C@@H]5C[C@@](C)(C(=O)O)CC[C@]5(C)CC[C@@]4(C)[C@]3(C)CC[C@@H]12,-5.85%,-0.807%,2.22%,-3.96%,inactive,inactive,inactive,,,,,,,,,,,,,
NC(=O)NS(=O)(=O)c1ccc(N)cc1,-2.79%,-4.98%,2.87%,0.448%,inactive,inactive,inactive,inactive,inactive,inactive,inactive,inactive,inactive,inactive,inactive,inactive,inactive,inactive,,
NC(=O)CC[C@@H](N)C(=O)O,-0.379%,-7.81%,-14.8%,-2.46%,,inactive,inactive,inactive,inactive,inactive,inactive,inactive,inactive,inactive,inactive,inactive,inactive,inactive,0.058%,
CCN(CC)CCOC(=O)C(c1ccccc1)c1ccccc1,4.76%,-4.53%,-2.12%,0.686%,,inactive,inactive,inactive,inactive,inactive,inactive,inactive,inactive,inactive,inactive,inactive,7.57 µM (active),inactive,-4.35%,
CCN(CC)CCc1nc(-c2ccccc2)no1,3.52%,-5.93%,4.68%,7.98%,,inactive,inactive,inactive,inactive,inactive,inactive,inactive,inactive,inactive,inactive,inactive,inactive,,1.98%,
O=C(O)CNC(=O)c1ccccc1I,4.72%,-1.69%,-16.3%,7.37%,inactive,inactive,inactive,inactive,inactive,inactive,inactive,inactive,inactive,inactive,inactive,inactive,inactive,inactive,,
NC(=O)CCCCC1CCSS1 (stereo not drawn),-9.01%,2.03%,-1.45%,-12.5%,,inactive,inactive,,,inactive,,inactive,inactive,inactive,inactive,,inactive,inactive,-6.71%,
CC(=O)NCc1c(I)c(NC(C)=O)c(I)c(C(=O)O)c1I,3.86%,-1.82%,-5.93%,5.09%,,inactive,inactive,inactive,inactive,inactive,inactive,0.005 µM (active),inactive,inactive,inactive,inactive,inactive,,-4.33%,
O=C(c1ccccc1)C(O)c1ccccc1 (stereo not drawn),-6.36%,-4.36%,-0.758%,-15.7%,inactive,inactive,inactive,inactive,inactive,inactive,inactive,,inactive,inactive,inactive,inactive,,inactive,,
Cc1[nH]c(C)c(Cl)c(=O)c1Cl,,-10%,-2.26%,-14.2%,,inactive,inactive,inactive,inactive,,,inactive,inactive,inactive,inactive,,,inactive,-10.7%,inactive
Cc1cc(C)nc(NS(=O)(=O)c2ccc(N)cc2)n1,-8.07%,3.16%,3.39%,-0.934%,inactive,inactive,inactive,inactive,inactive,inactive,inactive,inactive,inactive,inactive,inactive,inactive,inactive,inactive,,
CCCCCCCCCCCCCCCCCCO,0.886%,-5.18%,-4.21%,12.1%,inactive,inactive,inactive,inactive,inactive,inactive,inactive,inactive,inactive,inactive,inactive,inactive,inactive,inactive,,
CCOc1ccc(C(=O)OCCN(CC)CC)cc1,-0.597%,1.58%,-25.1%,-3.59%,,inactive,inactive,inactive,inactive,inactive,inactive,inactive,inactive,inactive,inactive,inactive,inactive,inactive,-1.32%,
